# Pemphigus Ab inh = blocks pemphigus antibody binding to human desmoglein-3. DSG3-coupled beads, scFv-anti-DSG3-GFP binding, flow cytometry; hits give low values. actives 0.48% (n = 310,000). P32926. binding (percent of control), % at 10 µM;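 active = binding more than 3 SD below its plate's average and above zero; inconclusive = below that plate limit but binding exactly zero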;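 note: hits lower antibody fragment binding to DSG3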
# Target sequence (P32926 whole entry, looked up, the tested form may be a part): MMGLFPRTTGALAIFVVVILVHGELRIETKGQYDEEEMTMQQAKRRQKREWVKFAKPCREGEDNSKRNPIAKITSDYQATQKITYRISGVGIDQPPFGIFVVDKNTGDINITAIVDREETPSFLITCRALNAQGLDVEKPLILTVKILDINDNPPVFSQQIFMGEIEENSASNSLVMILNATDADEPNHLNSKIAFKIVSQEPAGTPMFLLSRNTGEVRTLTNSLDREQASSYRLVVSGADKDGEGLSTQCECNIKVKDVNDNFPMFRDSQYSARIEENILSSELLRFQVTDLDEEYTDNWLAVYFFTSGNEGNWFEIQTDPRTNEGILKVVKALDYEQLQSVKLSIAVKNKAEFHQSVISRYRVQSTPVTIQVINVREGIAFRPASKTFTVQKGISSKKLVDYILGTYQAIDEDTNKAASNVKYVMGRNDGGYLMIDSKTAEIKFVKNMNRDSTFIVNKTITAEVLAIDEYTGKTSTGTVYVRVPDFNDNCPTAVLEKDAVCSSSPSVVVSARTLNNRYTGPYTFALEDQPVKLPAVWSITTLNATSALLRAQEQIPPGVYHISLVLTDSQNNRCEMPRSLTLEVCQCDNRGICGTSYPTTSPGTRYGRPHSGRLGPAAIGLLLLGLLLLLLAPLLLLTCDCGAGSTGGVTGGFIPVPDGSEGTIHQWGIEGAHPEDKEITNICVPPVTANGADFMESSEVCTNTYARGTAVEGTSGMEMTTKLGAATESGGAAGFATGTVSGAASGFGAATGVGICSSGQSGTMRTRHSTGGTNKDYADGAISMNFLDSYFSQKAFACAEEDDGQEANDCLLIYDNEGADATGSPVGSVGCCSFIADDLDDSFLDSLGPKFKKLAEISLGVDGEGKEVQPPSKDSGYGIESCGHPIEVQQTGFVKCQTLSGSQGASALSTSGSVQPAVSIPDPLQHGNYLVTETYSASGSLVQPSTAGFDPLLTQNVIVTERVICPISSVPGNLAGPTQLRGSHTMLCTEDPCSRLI
# MEP2 TOR yeast = yeast TOR pathway MEP2-GFP modulation; GFP response vs DMSO, % at 10 µM; S. cerevisiae MEP2-GFP strain, flow cytometry GFP, 3 h; 100% = DMSO control level; AID 2016; actives 0.51% (n = 330,000);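 active = GFP response versus DMSO above a set limit, roughly screen mean plus 3 SD, cut at about 180% in these data; inconclusive = fewer than 70 cells counted for a yeast strain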;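 note: median GFP fluorescence of the barcode-gated MEP2-GFP cells per well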
# LAP4 TOR yeast = alters LAP4-GFP fluorescence in TOR pathway yeast screen; AID 2023; actives 0.34% (n = 320,000); S. cerevisiae LAP4-GFP multiplex, flow cytometry GFP, 3 h; median GFP as percent of DMSO wells; GFP response vs DMSO, % at 10 µM;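 active = GFP response vs DMSO above a set limit, about the screen mean plus 3 SD, cut at about 150% in these data; inconclusive = under 70 cell events counted for the yeast strain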
# CIT2 TOR yeast = modulators of TOR pathway CIT2-GFP in S. cerevisiae; S. cerevisiae CIT2-GFP strain, flow cytometry, 3 h; 100 means same as DMSO wells; GFP response vs DMSO, % at 10 µM; actives 0.065% (n = 320,000);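 active = GFP response relative to DMSO above a set limit, near the screen mean plus 3 SD, cut at about 150% in these data; inconclusive = Fewer than 70 cells measured for a yeast strain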;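 note: ratio of well median GFP fluorescence to mean of DMSO wells on the plate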
# RPL19A TOR yeast = alters RPL19A-GFP fluorescence in TOR pathway yeast screen; S. cerevisiae RPL19A-GFP strain, flow cytometry, 3 h; hits give low values; percent response vs DMSO, % at 10 µM; actives 0.3% (n = 330,000); AID 2025;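 active = percent response vs DMSO below 50%; inconclusive = fewer than 70 events counted for the yeast strain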;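 note: median channel GFP fluorescence of the barcoded RPL19A-GFP strain; ratio of sample median GFP to plate DMSO average so 100% = DMSO; lower means less RPL19A-GFP as with rapamycin TOR inhibition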
# AGP1 TOR yeast = modulators of TOR pathway AGP1-GFP in S. cerevisiae; S. cerevisiae AGP1-GFP multiplex flow cytometry, 3 h; GFP as percent of DMSO wells; GFP response vs DMSO, % at 10 µM; actives 0.02% (n = 320,000);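 active = GFP response relative to DMSO above a set limit, near screen average plus 3 SD, cut at about 150% in these data; inconclusive = fewer than 70 cells counted for the yeast strain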;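 note: median GFP channel fluorescence of the gated AGP1 strain per well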
# * marks the source's active call; other numbers are inactive results; ? = inconclusive; / = no result shown; [ ] = another dose, or the depositor's remark. This is a sample that favours compounds with a hit; in the whole collection about 1.2% have one here.
SMILES,Pemphigus Ab inh,MEP2 TOR yeast,LAP4 TOR yeast,CIT2 TOR yeast,RPL19A TOR yeast,AGP1 TOR yeast
COc1c(OC)c2[nH]c(=O)cc3c4ccccc4n(c1=O)c23,/,365*[may fluoresce violet],100,?,18*[may fluoresce violet],?
CCOC(=O)C1CCN(c2cc(=O)n(C3CCCCC3)c(=O)[nH]2)CC1,101,169,90,100,98,68
COCCNC(=O)CSc1ncnc2sc(-c3ccccc3)cc12,103*,93,103,88,91,93
COc1cccc(C2C(C(=O)Nc3nc4ccccc4s3)=C(C)NC3=C2C(=O)CC(C)(C)C3)c1OC (configuration not stated),/,98,90,95,93,91
CN1CCN(/N=C/c2c3ccccc3c(Cl)c3ccccc23)CC1,114,146,163*,61,72,11
CCN(Cc1ccc(C#CCCO)cc1)CC1CCCN(CCc2cccc(F)c2)C1 (configuration not stated),119,103,88,97,99,94
COc1ccc([C@@H]2Sc3ccccc3NC(=O)[C@@H]2O)cc1,/,106,/,/,103,/
CC(C)(C)c1ccc(OCCOc2ccc(C(C)(C)C)cc2NC=O)c(NC=O)c1,107,86,97,88,87,92
CC(=O)Nc1ccc(NC(=O)CCCn2cnc3ccccc3c2=O)cc1,96,242*[may fluoresce violet],84,?,96,16
Cc1cc(C)n(CC(=O)NNC(=O)CC(C)c2ccccc2)n1 (configuration not stated),110,91,94,91,91,92
CC1(C)CN(c2ccsc2C(=O)O)C1=O,56*,104,104,95,102,114
COc1cccc(NC(=O)C(C#N)Cc2ccncc2)c1 (configuration not stated),108,94,98,100,104,114
Cc1cccc(NS(=O)(=O)c2ccc(-n3cccn3)cc2)c1C,102,130,76,?,22*[may fluoresce violet],?
CCOc1ccc(OCC)c(NC(=O)c2[nH]c(C)c(C(C)=O)c2C)c1,98,368*[may fluoresce violet],101,?,41*[may fluoresce violet],?
CC(=O)c1c(C)[nH]c(C(=O)OCC(=O)Nc2ccc3c(c2)OCCO3)c1C,114,103,109,105,109,109
O=C(CSc1cccc[n+]1[O-])c1cc2ccccc2o1,105,96,155*,83,91,90
C#CCOCCOCCOCCNc1nc(N2CCN(C(=O)CCCCCCCCCCNC(=O)[C@H]([C@@H](C)CC)n3cc(CCCCN=C(N)N)nn3)CC2)nc(N2CCN(C(=O)CCCCCCCCCCNC(=O)[C@H](CCCN=C(N)N)n3cc(C[C@@H](C)CC)nn3)CC2)n1,/,106,165*,96,75,93
CCOc1ccccc1NC(=O)c1nc[nH]c1C(=O)Nc1ccccc1OCC,104,101,100,95,103,96
CCN(CC)CC(O)Cn1c(C)c(-c2ccccc2)c2cc([N+](=O)[O-])ccc21 (configuration not stated),108,103,104,99,100,103
CC(CCc1ccccc1)NC(=O)c1nnc(Cc2ccc(Cl)cc2)o1 (configuration not stated),-13*,94,103,88,98,96
CN1C(=O)/C(=C2\SC(=S)N(CCCCCC(=O)O)C2=O)c2ccccc21,45*,99,96,98,94,98
O=C(Nc1cccc(-c2ccc(N3CCCCC3)nn2)c1)C(F)(F)F,103,551*[may fluoresce violet],101,?,50,22
COc1ccc(CN2CCN(Cc3c[nH]c4ccccc34)CC2CCO)c(F)c1 (configuration not stated),104,101,88,108,101,100
CC(C)Oc1ccccc1C1Nc2ccccc2C(=O)N1c1ccc2c(c1)OCCO2 (configuration not stated),105,210*[may fluoresce violet],80,?,52,/
O=S(=O)(NCCc1ccccn1)c1ccc(OC(F)(F)F)cc1,105,112,111,171*[may fluoresce green],95,123
CCCC(NC(=O)CCc1c(C)c2cc3c(-c4ccccc4)coc3cc2oc1=O)C(=O)O (configuration not stated),103,288*[may fluoresce violet],100,?,65,?
Cc1cc(C)c(C(=O)COC(=O)c2ccc([N+](=O)[O-])o2)cc1C,107,95,225*,65,99,97
CCOc1cc(/C=C/c2cc(C(=O)O)c3ccccc3n2)ccc1O,98,113,92,101,104,101
